Assay [1] is described as follows: reducers of endogenous Her2 protein level, primary screen, SKBR3 breast tumor cells, AlphaScreen, ATP viability (AID 461;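 active means Her2 level under about 52% in both replicate screens, with viability over 70% of control, limit read from the data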;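 on Her2 level: lower value means less Her2 protein in the cells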;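 on viability: percent of carrier control wells set as 100% viability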). To be noted: 18-24 h, measured here: SKBR3 viability, ATP luminescence, at 10 µM.
For assay [2], the target named is Receptor tyrosine-protein kinase erbB-2 (Homo sapiens) (UniProt P04626). Described as above. To be noted: 18-24 h, at 10 µM, stronger effect = lower value.
Sequence of Receptor tyrosine-protein kinase erbB-2 (Homo sapiens) (P04626 whole entry, looked up): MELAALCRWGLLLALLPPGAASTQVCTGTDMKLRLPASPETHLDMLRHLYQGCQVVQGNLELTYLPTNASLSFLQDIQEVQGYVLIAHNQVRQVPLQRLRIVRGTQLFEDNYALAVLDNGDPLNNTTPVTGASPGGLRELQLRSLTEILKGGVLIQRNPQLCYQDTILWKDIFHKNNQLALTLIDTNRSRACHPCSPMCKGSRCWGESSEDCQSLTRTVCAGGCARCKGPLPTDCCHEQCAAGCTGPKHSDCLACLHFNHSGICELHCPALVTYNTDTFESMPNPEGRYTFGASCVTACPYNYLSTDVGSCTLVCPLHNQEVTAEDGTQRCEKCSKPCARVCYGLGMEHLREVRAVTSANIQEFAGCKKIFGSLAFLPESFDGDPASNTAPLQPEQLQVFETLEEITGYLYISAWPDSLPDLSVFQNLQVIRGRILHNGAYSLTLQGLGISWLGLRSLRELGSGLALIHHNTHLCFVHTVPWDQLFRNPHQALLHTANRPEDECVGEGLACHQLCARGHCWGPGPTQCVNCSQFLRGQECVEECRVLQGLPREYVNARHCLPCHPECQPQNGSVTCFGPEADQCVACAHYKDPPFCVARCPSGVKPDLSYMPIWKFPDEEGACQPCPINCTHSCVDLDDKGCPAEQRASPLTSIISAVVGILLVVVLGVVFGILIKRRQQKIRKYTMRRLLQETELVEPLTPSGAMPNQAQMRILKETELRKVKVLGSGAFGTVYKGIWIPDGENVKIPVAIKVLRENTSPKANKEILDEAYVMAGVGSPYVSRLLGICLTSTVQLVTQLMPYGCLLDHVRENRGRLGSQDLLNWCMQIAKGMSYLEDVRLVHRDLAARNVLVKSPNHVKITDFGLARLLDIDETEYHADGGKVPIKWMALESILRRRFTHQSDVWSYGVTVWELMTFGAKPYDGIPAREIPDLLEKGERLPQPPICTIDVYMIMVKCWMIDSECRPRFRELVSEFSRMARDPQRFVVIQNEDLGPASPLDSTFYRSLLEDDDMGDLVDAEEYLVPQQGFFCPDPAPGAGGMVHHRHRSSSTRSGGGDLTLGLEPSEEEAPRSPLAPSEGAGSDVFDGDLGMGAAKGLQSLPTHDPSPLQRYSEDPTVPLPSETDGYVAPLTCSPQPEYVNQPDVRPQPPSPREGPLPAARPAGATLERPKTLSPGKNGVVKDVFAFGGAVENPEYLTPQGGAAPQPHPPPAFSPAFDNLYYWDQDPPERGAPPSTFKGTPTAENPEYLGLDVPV
Assay [3] is described as follows: SK-BR-3 cell growth inhibitors, pilot screen, 24 h, human (AID 572;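 active means viability at or below 10% of carrier control in both of two separate runs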;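 further: compound exposure lasted between 18 and 24 h rather than exactly 24 h; 100% = carrier-treated control wells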). To be noted: SK-BR-3 viability, CellTiter-Glo luminescence, at 10 µM, stronger effect = lower value. For orientation: ATP-based viability assays read luminescence as a measure of living cells.
A short description of assay [4]: HUVEC growth inhibition – cell-based, human, primary screen (AID 575;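 active means viability at or below 30% in both replicate assays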;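 further: 100% = median of untreated cell wells with 0.1% DMSO on each plate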). To be noted: HUVEC proliferation, CellTiter-Glo luminescence, 72 h; at 10 µM; stronger effect = lower value.
Assay [5] is described as follows: growth inhibitors of H69AR lung tumor, primary screen, human, duplicate replicates (AID 580;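 active means viability at or under a set limit in both replicates, limit being median viability minus 3 SD, cut at about 48% in these data, passing the limit was not always enough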;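 further: 100% = mean luminescence of untreated wells and 0% = no signal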). To be noted: H69AR lung tumor cells viability, ATP luminescence, 72 h; at 10 µM; stronger effect = lower value.
The nature of assay [6]: reversal of MRP1-mediated doxorubicin resistance, pilot screen, H69AR cells, doxorubicin co-treatment (AID 601;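 active means viability loss from added drug above about 55%, and viability with drug at most 40%, in both replicates, limit read from the data, passing the limit was not always enough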). To be noted: CellTiter-Glo, 72 h, at 10 µM; for differential viability (reversal): stronger effect = higher value.
Assay [7] in a line: 384-well plate pilot, post-Golgi transport modulator project, inhibition of yeast transport mutant growth (AID 636; in the data active means inhibition above about 31%). To be noted: absorbance 615 nm, about 18 h, stronger effect = higher value.
Assay [8] can be described thus: growth suppression of yeast trafficking mutant, preliminary HTS, modulators of trafficking downstream of Golgi apparatus project, 1536-format plate, OD 615 nm (AID 637; in the data active means inhibition above about 30%). To be noted: yeast transport mutant growth, absorbance 615 nm, 18 h; stronger effect = higher value.
Assay [9] is described as follows: OD615 S. cerevisiae growth inhibition, permissive medium, pilot counter-assay, permissive growth control for S. cerevisiae lifespan shortening project (AID 705;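 active means growth inhibition above 25% in both replicates, a cutoff set 3 SD above the mean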). To be noted: OD615, 24 h, at 10 µM, stronger effect = higher value.
The nature of assay [10]: Restrictive medium S. cerevisiae growth inhibition, OD615, pilot screen of yeast lifespan reduction project, restrictive growth control (AID 706;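 active means growth inhibition above a set limit, 3 SD over mean compound inhibition, in both replicates, cut at about 43% in these data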;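 further: modified DeaD lifespan yeast strain shifted to restrictive glucose medium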). To be noted: OD615, 48 h, at 10 µM, stronger effect = higher value.
The nature of assay [11]: viability gain of MRP-1-high H69AR cells under doxorubicin, pilot screen, MRP-1 activator project, CellTiter-Glo, duplicate (AID 807).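 Further: compound pretreatment 18-22 h then 72 h combined with doxorubicin; 0% = doxorubicin alone and 100% = vehicle without doxorubicin.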 To be noted: H69AR viability with doxorubicin, CellTiter-Glo luminescence; at 10 µM; stronger effect = higher value.
Assay [12] can be described thus: growth suppression of beta-catenin knockout HCT116, pilot screen, human colon tumor cells (AID 823;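 active means cell viability at or below a set limit in both duplicate runs, the limit being the all-compound median minus 4 SD, cut at about 23% in these data, passing the limit was not always enough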;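 further: 0% = wells killed by 20 µM Hyamine and 100% = untreated DMSO cell wells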). To be noted: CellTiter-Glo, 60 h, at 10 µM, stronger effect = lower value.
A short description of assay [13]: growth suppression of PTEN-deleted HCT116, pilot screen, cell-based, HCT116 clonal line, CellTiter-Glo (AID 824;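 active means viability at or below 27.92% in each of two runs, the all-compound median minus 4 SD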;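 further: 0% = 20 µM Hyamine control and 100% = vehicle cell control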). To be noted: 60 h, at 10 µM, stronger effect = lower value.
A short description of assay [14]: inhibitors of the yeast RAM network, pilot screen, dse1pr::URA3 reporter, 5-FOA selection (AID 869;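 active means inhibition over a set limit, the all-compound mean plus 3 SD, in both replicate runs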;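 further: 0% = DMSO wells with no growth and 100% = 10 µM 1-NA-PP1 with full growth; RAM network block rescues cells from 5-FOA so hits raise OD615 growth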). To be noted: S. cerevisiae dse1pr::URA3 5-FOA growth, OD615, 2 d; at 10 µM; stronger effect = higher value; strain carries analog-sensitive mutant Cbk1 kinase.
Assay [15] in a line: RAM signaling pathway blockade in yeast – S. cerevisiae, Pdr1DBD-CYC8 efflux-inhibited sensitized strain, primary screen (AID 1298;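 active means RAM network inhibition above 8.4% in each of two replicates, 3 SD over the compound average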;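 further: 0% = DMSO untreated cells without growth and 100% = 10 µM 1-NA-PP1 full growth; higher means more yeast growth rescued from 5-FOA killing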). To be noted: S. cerevisiae cbk1-as DSE1-URA3 strain, 5-FOA growth OD615, 2 d; at 50 µM; stronger effect = higher value.
The mark [16] stands for this setting: H69AR cells + 2 uM doxorubicin, measured here: viability with 2 uM doxorubicin, stronger effect = lower value.
Setting [17] is: H69AR cells, compound alone cytotoxicity.

The structures appear in SMILES notation. Results filed as inconclusive are left out. Calls of active or inactive are those of the source.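 How the source made its calls, unless noted: active means viability increase at or above a cutoff of the median across tested compounds plus 3 SD (cut at about 8.5% in these data, passing the limit was not always enough); inconclusive means some gains above the cutoff, reason not given; inactive means the rest.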

For the compound `COc1ccc(-c2noc(COc3ccc(Cl)c(C)c3)n2)cc1`, the viability in assay [1] was 91%; in assay [3], 91% (inactive); in assay [4], 99.6% (inactive); in assay [5], 88.4% (inactive); in assay [6] (setting [16]), 83.7%; in [6] (setting [17]), 88.4%. The viability is 101% (inactive) in assay [12] and 91.5% (inactive) in [13]. The Her2 level in [2] was 115% (inactive). For the same compound, the differential viability (reversal) in [6] (H69AR cells + 2 uM doxorubicin) was 4.7% (inactive). Further, the inhibition in assay [7] was -5.07% (inactive); in [8], -7.38% (inactive); in [14] it was 6.36% (active). Also, the growth inhibition is -7.56% (inactive) in assay [9] and -29% (inactive) in assay [10]. In assay [11], the viability increase was 0.12% (inactive). Further, in assay [15], the RAM network inhibition was 8.54% (inactive).

On to `COCCNC(=O)Cn1cc2c(n1)CCCCC2`, for which the viability in assay [1] was 93.5%; in [3], 93.5% (inactive); in [4], 112% (inactive); in assay [5], 95.7% (inactive); in assay [6] (setting [16]) it was 88.3%; in [6] (setting [17]) it was 95.7%. The figures for the viability in assay [12] and in assay [13] were 104% (inactive) and 96.5% (inactive), respectively. The Her2 level in assay [2] is 101% (inactive). In [6] (H69AR cells + 2 uM doxorubicin), the differential viability (reversal) was 7.38% (inactive). In addition, the inhibition in assay [7] is -1.41% (inactive); in assay [8], -1% (inactive); in assay [14] it was 3.16% (inactive). The growth inhibition was -8.06% (inactive) in assay [9] and 5.06% (inactive) in assay [10]. Moreover, in [11], the viability increase is 0.1% (inactive). Also, the RAM network inhibition in assay [15] was 5.21% (inactive).

Consider `CCOC(=O)/C(C#N)=C(/C)c1ccc(OC)cc1`, for which the viability in [1] was 96%; in assay [3] it was 96% (inactive); in assay [4] it was 110% (inactive); in assay [5], 102% (inactive); in assay [6] (setting [16]) it was 96.2%; in assay [6] (setting [17]), 102%. Also, the results for the viability in [12] and in [13] were 99.5% (inactive) and 99% (inactive), respectively. Also, the Her2 level in [2] was 104% (inactive). For the same compound, in assay [6] (H69AR cells + 2 uM doxorubicin), the differential viability (reversal) was 5.39% (inactive). Also, the inhibition is -2.53% (inactive) in assay [7], -7.74% (inactive) in assay [8] and 1.11% (inactive) in assay [14]. The values for the growth inhibition in [9] and in assay [10] were -14.7% (inactive) and -5.52% (inactive), respectively. For the same compound, in assay [11], the viability increase was 0.09% (inactive). The RAM network inhibition in assay [15] is 3.87% (inactive).

For the compound `COc1ccc(-c2nnc(SCC(=O)N3CCOCC3)o2)cc1OC`, the viability is 91% in assay [1]; 91% (inactive) in assay [3]; 89.4% (inactive) in assay [4]; 96.1% (inactive) in assay [5]; 92.7% in assay [6] (setting [16]); 96.1% in assay [6] (setting [17]). The values for the viability in assay [12] and in assay [13] were 103% (inactive) and 110% (inactive), respectively. Further, in assay [2], the Her2 level is 96% (inactive). In assay [6] (H69AR cells + 2 uM doxorubicin), the differential viability (reversal) was 3.41% (inactive). Also, the inhibition was -1.2% (inactive) in assay [7], -6.89% (inactive) in assay [8] and 1.16% (inactive) in assay [14]. Moreover, the values for the growth inhibition in assay [9] and in assay [10] were 1.14% (inactive) and -3.02% (inactive), respectively. Further, in [11], the viability increase was -1.32% (inactive). Besides, the RAM network inhibition in assay [15] was 1.27% (inactive).

Consider `COc1ccc(CCNc2oc(COc3ccccc3Cl)nc2C#N)cc1OC`, for which the viability in assay [1] is 90%; in [3] it was 90% (inactive); in assay [4], 56.8% (inactive); in [5], 92.2% (inactive); in [6] (setting [16]) it was 96.3%; in assay [6] (setting [17]), 92.2%. In addition, the values for the viability in assay [12] and in [13] were 88.5% (inactive) and 73.2% (inactive), respectively. For the same compound, in [2], the Her2 level was 87% (inactive). For the same compound, the differential viability (reversal) in assay [6] (H69AR cells + 2 uM doxorubicin) was -4.1% (inactive). The inhibition was -1.6% (inactive) in assay [7], -1.83% (inactive) in assay [8] and 1.5% (inactive) in assay [14]. The values for the growth inhibition in [9] and in assay [10] were -10% (inactive) and -0.295% (inactive), respectively. In assay [11], the viability increase was -1.73% (inactive). Besides, the RAM network inhibition in assay [15] was 2.3% (inactive).

The viability is a read-out of living cells in per cent, often relative to untreated cells. The term inhibition denotes the drop in the measured response relative to a control, in per cent.
